Assay outcomes from PubChem BioAssay.
Compounds with a hit are over-represented: about 6% of the library has one in this group of screens.
PLK1 PBD block: qHTS for Inhibitors of PLK1-PDB (polo-like kinase 1 - polo-box domain): Primary Screen; AID 720504, 2013; Potency, µM, for the others: max response, negative = inhibition, hits mostly inhibitors; Plk1 PBD binding of FITC phosphopeptide, fluorescence polarization; 360,000 tested, 2.8% active; also: series mostly up to about 57 µM; nearly all actives have a fitted effect of over 65% in size
Target sequence (P53350 whole entry, looked up, the tested form may be a part): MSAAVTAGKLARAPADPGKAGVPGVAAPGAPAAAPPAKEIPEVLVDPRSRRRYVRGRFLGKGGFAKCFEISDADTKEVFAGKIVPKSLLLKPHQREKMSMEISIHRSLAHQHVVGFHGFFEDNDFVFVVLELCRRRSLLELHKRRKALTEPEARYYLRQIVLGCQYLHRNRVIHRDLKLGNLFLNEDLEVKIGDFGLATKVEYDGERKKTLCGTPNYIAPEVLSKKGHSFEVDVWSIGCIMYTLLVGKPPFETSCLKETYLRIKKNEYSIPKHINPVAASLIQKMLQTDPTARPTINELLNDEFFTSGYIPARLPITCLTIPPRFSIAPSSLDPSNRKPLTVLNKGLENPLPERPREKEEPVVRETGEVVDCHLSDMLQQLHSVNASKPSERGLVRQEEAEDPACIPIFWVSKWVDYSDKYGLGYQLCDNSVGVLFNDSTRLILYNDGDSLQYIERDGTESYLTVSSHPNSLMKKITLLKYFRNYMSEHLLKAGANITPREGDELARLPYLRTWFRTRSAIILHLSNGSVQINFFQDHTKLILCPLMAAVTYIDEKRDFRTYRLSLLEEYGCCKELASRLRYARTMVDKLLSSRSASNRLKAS
Tau FP inhib: qHTS for Inhibitors of Tau Fibril Formation, Fluorescence Polarization; Microtubule-associated protein tau (Homo sapiens), P10636; K18 P301L tau heparin fibrillization, Alexa594 FP, 6 h; Potency, µM (titrated, usually from 57.7 µM), for inactives: top-dose activity, negative = inhibition, hits mostly inhibitors; 280,000 tested, 0.39% active; AID 1468, 2008; also: nearly all actives have a fitted effect of over 55% in size
Target sequence (P10636 561-689 P618L limits assumed): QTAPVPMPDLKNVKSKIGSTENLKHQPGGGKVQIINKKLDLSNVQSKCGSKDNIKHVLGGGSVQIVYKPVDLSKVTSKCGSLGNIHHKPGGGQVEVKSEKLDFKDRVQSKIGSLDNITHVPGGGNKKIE
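Compound effects on tau fibrillization are measured by Alexa 594 fluorescence polarization (ex 555, em 632 nm). K18 P301L tau is used at 15 uM with 0.24 uM labeled tracer, and 20 uM heparin induces aggregation over 6 hr at 37 C.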
VDR inh: Inhibitors of the vitamin D receptor (VDR): qHTS. VDR-SRC2-3 peptide fluorescence polarization, 2 h. Potency, µM, for inactives: max response, negative = inhibition, hits mostly inhibitors. 400,000 tested, 0.93% active
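Reagent solutions, kept cold and dark, are dispensed first; compounds are then pinned in at 23 nl, plates briefly spun, and incubated 2 h at ambient temperature. Inhibition of VDR–SRC2-3 peptide binding is read by fluorescence polarization.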
Tau fluor cs: Counterscreen qHTS for Inhibitors of Tau Fibril Formation, Fluorescence Polarization; tau K18 P301L Alexa594 fluorescence, heparin fibrillization; Potency, µM (top dose mostly 57.7 µM), for inactives: top-dose activity change, negative = decrease; 280,000 tested, 0.93% active; AID 1463, 2008; also: nearly all actives have a fitted effect of over 55% in size
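Human K18 P301L tau (15 uM unlabeled plus 0.24 uM Alexa 594-labeled, final) in 100 mM sodium acetate pH 7 was mixed with compound and 20 uM heparin and incubated 6 hr at 37 C.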
Tau fibril ThT: qHTS for Inhibitors of Tau Fibril Formation, Thioflavin T Binding. Potency, µM (top dose mostly 57.4 µM), inactives show at the highest dose activity, negative = inhibition, most hits filed as inhibitors. recombinant tau K18 P301L (four-repeat tau fragment), heparin-induced fibrillization, ThT fluorescence. AID 1460, 2008. 270,000 tested, 2.1% active; also: nearly all actives have a fitted effect of over 55% in size
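Heparin-induced fibrillization of the P301L-mutant K18 repeat-domain fragment of human tau was followed by ThT binding in quantitative high-throughput format.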
Sfp PPTase inh: qHTS Assay for Inhibitors of Bacillus subtilis Sfp phosphopantetheinyl transferase (PPTase). 4'-phosphopantetheinyl transferase ffp (Bacillus subtilis), Q9F4F7. Biochemical Sfp PPTase activity, qHTS. Potency, µM, for inactives: largest response in the series, negative = inhibition, most hits filed as inhibitors. 310,000 tested, 3.5% active. AID 1490, 2009;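 also: the enzyme is Sfp with the accession as filed and its product quenches rhodamine fluorescence; 0% = enzyme reaction without inhibitor and -100% = no enzyme wells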
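Sfp 15 nM + cpd, 15 min RT; start w/ rhodamine-CoA 5 uM, BHQ-2-YbbR 12.5 uM (final); 50 mM Hepes pH 7.6, 10 mM MgCl2, 0.01% NP-40, 0.01% BSA; read 525/598 nm at 0 and 30 min.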
Numbers without * were called inactive; ? = inconclusive; nt = no result shown; [ ] = another dose, or the depositor's remark. Calls follow the shape of the dose curve; as a rule, active = well fitted curve in the direction sought with a large enough effect; inconclusive = small, poorly fitted or top-dose-only effect, or another doubt; inactive = no such curve, though single readings can be large; an effect the other way counts as inactive or inconclusive. Unless noted, % is scaled to controls: 0 for no effect and ±100 for the full control effect; potency is read from the fitted curve at half-maximal effect.

SMILES | PLK1 PBD block | Tau FP inhib | VDR inh | Tau fluor cs | Tau fibril ThT | Sfp PPTase inh
Cc1ccc(C)c(NC(=S)NNc2ccc(F)cc2F)c1 | ? | nt | 10µM* | nt | nt | -17%
COc1cccc(-c2cc(C(=O)NCc3ccccc3)[nH]n2)c1 | nt | -12% | 7% | -19% | -2% | nt
O=c1c2ccccc2oc2cc(O)c(C3COCC(CO)C(O)C(O)C3O)c(O)c12 (stereo not drawn) | nt | -1% | nt | -19% | -15% | 79µM*
COc1ccc2cc(C(c3nnnn3C(C)(C)C)N3CCc4ccccc4C3)c(=O)[nH]c2c1 (stereo not drawn) | nt | -4% | nt | -13% | ? | ?
CCCCc1cc(=O)oc2cc(OC(C)C(=O)NCCN3CCOCC3)c(Cl)cc12 (stereo not drawn) | -9% | nt | 16% | nt | nt | 0%
Cc1ccccc1-c1cnc(C(O)c2ccc(-c3ccccc3)cc2)[nH]1 (stereo not drawn) | -7% | nt | nt | nt | nt | nt
COCCn1c(=O)c(C)nc2cncnc21 | nt | nt | 1% | nt | nt | 12%
C[C@@H](NC(=O)c1nc[nH]c1C(=O)NCC(=O)OCc1ccccc1)c1ccccc1 | -13% | nt | -3% | nt | nt | 18%
CCc1ccc(-c2nn(CC(=O)NCc3ccccc3)c3c2cnc2ccc(F)cc23)cc1 | nt | 1% | 13% | 2% | 7% | nt
O=C(NCc1ccco1)Nc1cccs1 | -11% | -2% | -2% | -20% | ? | 18µM*
CCOC(=O)Oc1c(OC)cc(C(=O)O[C@H]2C[C@H]3CN4CCc5c([nH]c6cc(OC)ccc56)[C@@H]4C[C@H]3[C@@H](C(=O)OC)[C@@H]2OC)cc1OC | nt | nt | -4% | nt | nt | 9%
COC(=O)C[C@@H]1C=C[C@H](NC(=O)c2cnccn2)[C@@H](CO)O1 | -12% | nt | nt | nt | nt | nt
OC1=C(O)c2nc3cc(F)ccc3nc21 | 21µM* | nt | -7% | nt | nt | 40µM*
CCc1ccccc1NC(=O)CSC1=C(C#N)C(c2ccc(O)c(OC)c2)C2=C(CCCC2=O)N1 (stereo not drawn) | 11µM* | 3% | -13% | -9% | -2% | ?
O=C(CN1C(=O)/C(=C2\SC(=S)N(C3CCS(=O)(=O)C3)C2=O)c2ccccc21)Nc1ccccc1 (stereo not drawn) | -13% | 10% | -25% | ? | ? | 28µM*
Cc1c(Cl)cccc1NC(=O)CCn1nc(C)c2c(C)n(-c3ccccc3)nc2c1=O | nt | 2% | 10% | -2% | 7% | nt
CCCCn1c(N)c(N(C)C(=O)c2cc3c(s2)CCCCC3)c(=O)[nH]c1=O | 4% | nt | -23% | nt | nt | nt
O=C(O)CSc1c2c(nc3cc(C(=O)Nc4ccc(F)c(Cl)c4)ccc13)CCC2 | nt | 1% | -18% | -6% | 9% | nt
COc1cccc(C2C3=C(Nc4[nH]n(-c5ccccc5)c(=O)c42)c2ccccc2C3=O)c1 (stereo not drawn) | nt | 0% | nt | ? | 5µM* | -21%
Cn1c(CSc2nc3ccccc3s2)n[nH]c1=S | 30µM* | 5% | 25% | 0% | -6% | 5%
Cc1cccc(C(=O)N/N=C/c2ccccn2)c1 | -8% | -1% | -3% | 1% | -6% | 45µM*
CCOc1ccc(NC(=O)Cn2c(=O)n(-c3cccc(Cl)c3)c(=O)c3c2c2cc(C)ccc2n3C)cc1 | nt | 2% | -1% | -10% | -1% | nt
Cc1cccc(N2CCN(C(=O)c3ccc4nccnc4c3)CC2C)c1 (stereo not drawn) | 3% | nt | -7% | nt | nt | nt
CCOC(CN=c1nc(N(C)C)ss1)OCC | 6.7µM* | nt | ? | nt | nt | nt
C=C(CCC(=O)c1ccccc1)C(=O)c1ccccc1 | -12% | ? | 45µM* | 9% | -13% | -19%
SMILES | PLK1 PBD block | Tau FP inhib | VDR inh | Tau fluor cs | Tau fibril ThT | Sfp PPTase inh
CC1(C)CC(=O)C(CS(=O)(=O)c2ccccc2)=C(O)C1 | ? | nt | ? | nt | nt | 50µM*
CC(=O)Nc1ccc(/C=N/Nc2nc3ccccc3[nH]2)cc1 | -3% | 12% | 16% | 1% | ? | 10µM*
Cc1cc(/C=C2/C(=O)NN(c3ccccc3)C2=O)c(C)n1-c1cccc(O)c1 | -24% | 10% | 11% | ? | 13µM* | -19%
COC(=O)c1ccc(CN(C(C)=O)c2ccccc2)o1 | 27µM* | -2% | ? | 8% | 5% | 8%
COC(CNS(=O)(=O)c1ccc(Cl)cc1)c1ccccc1 (stereo not drawn) | -6% | nt | -6% | nt | nt | 3%
COc1cc(C2(C)SCCCS2)cc(OC)c1OC | -3% | nt | nt | nt | nt | nt
Cc1sc(NC(=O)C2CCCO2)c(C(N)=O)c1C (stereo not drawn) | 17µM* | -8% | ? | -8% | ? | -13%
CC(=O)c1c(C)n(CCO)c2ccc(O)cc12 | -3% | 3% | 6% | -3% | 0% | -3%
COC(=O)[C@@H]1C[C@@H]2CC[C@@H](O)C[C@@H]2N1Cc1ccc(-c2ccccc2)cc1 | nt | 12% | nt | -9% | -11% | -1%
CC(C)(C)NC(=O)NC(=O)CN1CCN(Cc2ccccc2)CC1 | 30µM* | -2% | -3% | 1% | -2% | -8%
COc1ccc(Nc2ncc(C(=O)Nc3cccc(OC)c3)c3ccccc23)cc1 | nt | 7% | -12% | 14µM*[quencher] | ? | nt
COc1ccccc1-c1cnc2c(c1)C(=O)N([C@@H](C)CO)C[C@@H](C)[C@H](CN(C)C(=O)c1cccnc1)O2 | -14% | nt | nt | nt | nt | nt
O=C(CSc1ccc(Cl)cc1)NC(=O)c1ccccc1 | 12µM* | nt | -21% | nt | nt | nt
CC(C)(C)c1ccc(C(=O)NCCC(=O)Nc2cc(Cl)ccc2N2CCOCC2)cc1 | -1% | nt | 2% | nt | nt | nt
CCOc1ccc(S(=O)(=O)Nc2cccc(C)c2)c2cccnc12 | -10% | ? | -2% | -17% | 0% | 18%
COc1ccc(Nc2nc(-c3sc(C)nc3C)cs2)cc1 | -9% | nt | 0% | nt | nt | -18%
Nc1ccccc1SCC(=O)Nc1ccc(N2CCOCC2)cc1 | 0% | 2% | ? | -11% | ? | 6%
CCOC(=O)CCN1C(=O)[C@H]2[C@@H]3[C@H](O)[C@H](O)CC(=O)[C@H]3CC[C@H]2C1=O | nt | -2%[11.6 µM] | nt | 1%[11.6 µM] | 1%[11.5 µM] | -4%
O=C(O)CCN1C(=O)C2C3CC(C2C1=O)C1C(c2ccccc2)c2sc(=O)n(-c4ccccc4)c2SC31 (stereo not drawn) | 42µM* | 1% | ? | -2% | -11% | ?
Cc1cccc(C)c1NC(=O)C1(C)CN(S(C)(=O)=O)CC(=O)N1CCc1ccccc1F (stereo not drawn) | 0% | nt | nt | nt | nt | nt
COc1cc(C(=O)N2c3ccccc3CCC2C)cc(OC)c1OC (stereo not drawn) | 0% | nt | 6% | nt | nt | 18%
